# Values joined by “and” are separate entries in the source; they are usually repeats but may differ in a detail not shown here. Equal values may be shown once. Results filed as inconclusive are left out. Active and inactive are the calls of the source. The calls were made as follows, unless noted: active = hit-call score of the fitted dose curve at least 0.9, where 1 is the maximum; inactive = score below 0.9.
# Experiments:
# [1] = BSK_LPS_PGE2: BioMAP Diversity Plus: LPS Assay for Prostaglandin E2 (PGE2) Biomarker Activity (AID 2283082); conditions: primary human HUVEC with PBMC; actives raise or lower the signal;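 as to AC50: secreted prostaglandin E2 measured by ELISA in LPS-stimulated co-culture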
# Summary of the method: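 HUVEC plus human PBMC co-culture stimulated with LPS; secreted PGE2 quantified by ELISA 24 h after chemical dosing. Activity fitted bidirectionally against DMSO baseline; parallel SRB staining (0.1% SRB after 10% TCA fixation, 560 nm) flags overt cytotoxicity.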
# [2] = read-out: Macrophage colony-stimulating factor (MCSF), CSF1 (gene 1435); assay: BSK_LPS_MCSF: BioMAP Diversity Plus: LPS Assay for Macrophage colony-stimulating factor (MCSF) Biomarker Activity (AID 2283083); conditions: primary human HUVEC with PBMC; actives raise or lower the signal
# Summary of the method: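 Human umbilical vein endothelial cells co-cultured with peripheral blood mononuclear cells were exposed to compound for 24 h. M-CSF levels were measured by ELISA, and bidirectional curve fitting used DMSO as the negative control and baseline.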
# [3] = read-out: Tissue Factor, F3 (gene 2152); assay: BSK_LPS_TissueFactor: BioMAP Diversity Plus: LPS Assay for Tissue Factor Biomarker Activity (AID 2283084); conditions: primary human HUVEC with PBMC; actives raise or lower the signal
# Summary of the method: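 Human umbilical vein endothelial cells co-cultured with peripheral blood mononuclear cells were dosed and stimulated with LPS. Cell-surface CD142 was quantified by ELISA at 24 h. Activity was fitted bidirectionally against DMSO baseline.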
# [4] = read-out: Tumor necrosis factor (Homo sapiens) (UniProt P01375); assay: BSK_LPS_TNFa: BioMAP Diversity Plus: LPS Assay for Tumour Necrosis Factor alpha (TNFa) Biomarker Activity (AID 2283085); conditions: primary human HUVEC with PBMC; actives raise or lower the signal
# Summary of the method: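 Human umbilical vein endothelial cells co-cultured with PBMC and stimulated with LPS. TNFa was measured by ELISA 24 h after chemical dosing, fitted bidirectionally relative to DMSO.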
# [5] = read-out: Vascular cell adhesion molecule 1 (VCAM1), VCAM1 (gene 7412); assay: BSK_LPS_VCAM1: BioMAP Diversity Plus: LPS Assay for Vascular cell adhesion molecule 1 (VCAM1) Biomarker Activity (AID 2283086); conditions: primary human HUVEC with PBMC; actives raise or lower the signal
# Summary of the method: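 Human umbilical vein endothelial cells co-cultured with PBMC and stimulated with LPS; VCAM-1 measured by ELISA 24 h after dosing. Bidirectional curve fitting against DMSO baseline; cytotoxicity tracked in parallel by SRB total-protein staining.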
# CD38, CD38 (gene 952) = assay: BSK_SAg_CD38: BioMAP Diversity Plus: SAg Assay for CD38 Biomarker Activity (AID 2283087); conditions: primary human HUVEC with PBMC; actives raise or lower the signal
# Summary of the method: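 Human HUVEC plus PBMC co-culture stimulated with superantigen; CD38 measured by ELISA 24 h after chemical dosing. Fluorescence read-out, bidirectional fit against DMSO; cytotoxicity tracked in parallel by SRB and Alamar Blue.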
# CD40, CD40 (gene 958) = assay: BSK_SAg_CD40: BioMAP Diversity Plus: SAg Assay for CD40 Biomarker Activity (AID 2283088); conditions: primary human HUVEC with PBMC; actives raise or lower the signal
# Summary of the method: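 Human umbilical vein endothelial cells co-cultured with PBMC; CD40 levels measured by ELISA with fluorescence read-out 24 h after chemical dosing. Gain or loss of signal fitted bidirectionally against DMSO baseline.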
# CD69, CD69 (gene 969) = assay: BSK_SAg_CD69: BioMAP Diversity Plus: SAg Assay for CD69 Biomarker Activity (AID 2283089); conditions: primary human HUVEC with PBMC; actives raise or lower the signal;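 as to AC50: cell surface CD69 protein quantified by ELISA with fluorescence detection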
# Summary of the method: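 Values derive from bidirectional fitting relative to DMSO vehicle. Cells: umbilical vein endothelium plus peripheral blood mononuclear cells, treated 24 h before fluorescent ELISA for CD69.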
# [6] = read-out: Monocyte Chemoattractant Protein-1 (MCP1), CCL2 (gene 6347); assay: BSK_SAg_MCP1: BioMAP Diversity Plus: SAg Assay for Monocyte Chemoattractant Protein-1 (MCP1) Biomarker Activity (AID 2283090); conditions: primary human HUVEC with PBMC; actives raise or lower the signal
# Summary of the method: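 MCP-1 levels in the endothelial–PBMC SAg co-culture were quantified by ELISA at 24 h post-dosing; both increases and decreases versus DMSO scored. Cytotoxicity monitored by SRB total protein in parallel cultures.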
# [7] = read-out: E-selectin (Homo sapiens) (UniProt P16581); assay: BSK_SAg_Eselectin: BioMAP Diversity Plus: SAg Assay for Eselectin Biomarker Activity (AID 2283091); conditions: primary human HUVEC with PBMC; actives raise or lower the signal
# Summary of the method: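 HUVEC co-cultured with PBMC, compound dosed then read at 24 h; E-selectin measured by ELISA. Activity fitted bidirectionally against DMSO as negative control and baseline.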
# [8] = read-out: Monokine induced gamma interferon (MIG), CXCL9 (gene 4283); assay: BSK_SAg_MIG: BioMAP Diversity Plus: SAg Assay for Monokine induced gamma interferon (MIG) Biomarker Activity (AID 2283092); conditions: primary human HUVEC with PBMC; actives raise or lower the signal
# Summary of the method: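 Values reflect bidirectional fitting of ELISA-measured MIG against DMSO vehicle, taken 24 h after dosing of a co-culture of human umbilical vein endothelial cells and peripheral blood mononuclear cells.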
# [9] = BSK_SAg_PBMCCytotoxicity: PBMC Cytotoxicity Assessment in the BioMAP Diversity Plus: SAg Assay (AID 2283093); conditions: primary human HUVEC with PBMC;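 also: PBMC viability measured as Alamar Blue reduction fluorescence at 546/580 nm; fitted both ways against DMSO so a hit may be loss or gain of signal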;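 as to AC50: PBMC superantigen activated with SEB plus TSST-1 one hour after compound addition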
# Summary of the method: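 HUVEC/PBMC co-culture; PBMC exposed to chemical 1 h before SEB and TSST-1 activation (20 ng/mL each), incubated 90 h, then Alamar Blue 6 h, fluorescence 546/580 nm. Bidirectional fit versus DMSO baseline.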
# [10] = read-out: Interleukin-8 (IL8), CXCL8 (gene 3576); assay: BSK_SAg_IL8: BioMAP Diversity Plus: SAg Assay for Interleukin-8 (IL8) Biomarker Activity (AID 2283094); conditions: primary human HUVEC with PBMC; actives raise or lower the signal
# Summary of the method: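 Human umbilical vein endothelial cells co-cultured with PBMC, stimulated with superantigen; IL-8 measured by ELISA 24 h after chemical dosing. Bidirectional fitting versus DMSO; SRB staining in parallel cultures tracks cytotoxicity.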
# [11] = BSK_SAg_SRB: Viability Assessment in the BioMAP Diversity Plus: SAg Assay (AID 2283096); conditions: primary human HUVEC with PBMC;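 also: cells read one day after compound addition; hits may be either gain or loss of signal compared with DMSO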
# Summary of the method: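 Human umbilical vein endothelial cells co-cultured with PBMC, read 24 h after compound dosing. Total protein measured by sulforhodamine B staining (0.1% SRB after 10% TCA fixation, absorbance 560 nm); bidirectional fit versus DMSO baseline.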
# [12] = target: human CYP19A1, CYP19A1 (gene 1588) (UniProt P11511); assay: NVS_ADME_hCYP19A1: NovaScreen (NVS) CYP450-related Enzyme Activity (ADME) Assay for human CYP19A1 (AID 2283098; active = hit-call score of the fitted dose curve at least 0.9, where 1 is the maximum)
# Sequence of human CYP19A1, CYP19A1 (gene 1588) (P11511 whole entry, looked up): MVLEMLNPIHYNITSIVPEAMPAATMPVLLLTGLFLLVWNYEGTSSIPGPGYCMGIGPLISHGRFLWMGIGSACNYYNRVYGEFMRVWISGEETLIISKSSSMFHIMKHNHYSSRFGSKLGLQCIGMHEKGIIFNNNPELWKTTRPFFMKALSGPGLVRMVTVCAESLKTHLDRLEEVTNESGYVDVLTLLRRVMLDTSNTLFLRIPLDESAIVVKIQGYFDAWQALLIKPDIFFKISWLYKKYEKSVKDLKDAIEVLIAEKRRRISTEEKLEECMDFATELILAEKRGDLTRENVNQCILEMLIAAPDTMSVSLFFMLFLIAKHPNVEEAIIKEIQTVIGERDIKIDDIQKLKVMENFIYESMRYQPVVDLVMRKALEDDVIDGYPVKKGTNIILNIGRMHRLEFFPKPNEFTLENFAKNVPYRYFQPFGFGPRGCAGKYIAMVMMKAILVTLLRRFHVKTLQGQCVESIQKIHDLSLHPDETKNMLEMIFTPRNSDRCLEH
# Summary of the method: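 Recombinant enzyme in a cell-free format, read 0.5 h after dosing by fluorescence from a fluorogenic substrate. Loss of signal was fitted against acetonitrile as baseline. Primary screen in duplicate at 10 uM, actives then tested in concentration series.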
# [13] = target: human CYP2A6, CYP2A6 (gene 1548) (UniProt P11509); assay: NVS_ADME_hCYP2A6: NovaScreen (NVS) CYP450-related Enzyme Activity (ADME) Assay for human CYP2A6 (AID 2283099; active = hit-call score of the fitted dose curve at least 0.9, where 1 is the maximum)
# Sequence of human CYP2A6, CYP2A6 (gene 1548) (P11509 whole entry, looked up): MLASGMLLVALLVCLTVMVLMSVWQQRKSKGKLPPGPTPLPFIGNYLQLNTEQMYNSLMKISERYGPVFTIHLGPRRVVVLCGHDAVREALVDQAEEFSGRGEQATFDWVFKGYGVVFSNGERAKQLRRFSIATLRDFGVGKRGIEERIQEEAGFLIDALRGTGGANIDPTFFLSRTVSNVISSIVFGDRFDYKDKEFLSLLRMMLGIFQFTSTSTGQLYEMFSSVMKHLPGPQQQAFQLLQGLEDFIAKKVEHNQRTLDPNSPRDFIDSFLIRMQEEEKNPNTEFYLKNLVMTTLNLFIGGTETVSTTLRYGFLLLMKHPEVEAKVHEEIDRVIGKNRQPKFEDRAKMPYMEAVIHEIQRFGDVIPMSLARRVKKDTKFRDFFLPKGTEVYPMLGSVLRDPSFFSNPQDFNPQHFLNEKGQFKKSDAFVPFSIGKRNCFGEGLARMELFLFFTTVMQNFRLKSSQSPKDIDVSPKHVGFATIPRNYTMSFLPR
# Summary of the method: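 Cell-free fluorescence readout of recombinant human CYP2A6 expressed in insect cells, read 0.5 h after dosing; loss of signal versus acetonitrile negative control. Primary screen in duplicate at 10 uM; actives re-run in concentration-response up to 20 uM.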
# [14] = target: human CYP2B6, CYP2B6 (gene 1555) (UniProt P20813); assay: NVS_ADME_hCYP2B6: NovaScreen (NVS) CYP450-related Enzyme Activity (ADME) Assay for human CYP2B6 (AID 2283101; active = hit-call score of the fitted dose curve at least 0.9, where 1 is the maximum)
# Sequence of human CYP2B6, CYP2B6 (gene 1555) (P20813 whole entry, looked up): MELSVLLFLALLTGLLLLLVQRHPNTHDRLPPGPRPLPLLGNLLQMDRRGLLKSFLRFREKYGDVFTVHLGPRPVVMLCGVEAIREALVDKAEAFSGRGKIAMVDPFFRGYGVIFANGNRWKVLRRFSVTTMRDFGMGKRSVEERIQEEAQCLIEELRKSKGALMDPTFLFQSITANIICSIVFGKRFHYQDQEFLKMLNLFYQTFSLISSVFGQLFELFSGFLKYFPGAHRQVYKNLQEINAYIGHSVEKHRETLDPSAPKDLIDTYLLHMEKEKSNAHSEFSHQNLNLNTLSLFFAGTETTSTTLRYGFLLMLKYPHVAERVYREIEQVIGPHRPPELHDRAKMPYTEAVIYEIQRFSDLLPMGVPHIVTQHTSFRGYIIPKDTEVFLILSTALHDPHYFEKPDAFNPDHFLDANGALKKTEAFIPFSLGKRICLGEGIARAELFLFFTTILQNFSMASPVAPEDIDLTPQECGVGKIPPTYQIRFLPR
# Summary of the method: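 Compounds were first screened in duplicate at 10 uM against recombinant enzyme, with the fluorescent product measured after 1 hour. Active compounds were retested over a concentration series. Loss of fluorescence versus acetonitrile control was scored as reduced enzyme activity.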
# [15] = target: human CYP1A2, CYP1A2 (gene 1544) (UniProt P05177); assay: NVS_ADME_hCYP1A2: NovaScreen (NVS) CYP450-related Enzyme Activity (ADME) Assay for human CYP1A2 (AID 2283102; active = hit-call score of the fitted dose curve at least 0.9, where 1 is the maximum;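 also: potency for inhibition since loss of fluorescence marks reduced CYP1A2 activity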)
# Sequence of human CYP1A2, CYP1A2 (gene 1544) (P05177 whole entry, looked up): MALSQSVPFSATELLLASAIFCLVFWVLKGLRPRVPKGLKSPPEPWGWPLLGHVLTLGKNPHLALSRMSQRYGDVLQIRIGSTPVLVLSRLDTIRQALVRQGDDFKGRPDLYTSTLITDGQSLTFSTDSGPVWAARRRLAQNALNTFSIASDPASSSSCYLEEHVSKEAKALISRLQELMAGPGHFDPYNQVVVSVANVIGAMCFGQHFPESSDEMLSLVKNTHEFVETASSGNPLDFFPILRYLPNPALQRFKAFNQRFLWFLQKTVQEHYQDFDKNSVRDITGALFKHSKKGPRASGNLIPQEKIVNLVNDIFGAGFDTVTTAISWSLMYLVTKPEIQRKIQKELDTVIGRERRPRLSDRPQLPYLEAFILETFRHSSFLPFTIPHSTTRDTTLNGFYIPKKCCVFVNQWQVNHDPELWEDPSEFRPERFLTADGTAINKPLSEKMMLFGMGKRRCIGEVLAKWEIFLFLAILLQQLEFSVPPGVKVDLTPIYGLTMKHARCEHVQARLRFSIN
# Summary of the method: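 Cell-free recombinant human CYP1A2 expressed in insect cells, with fluorogenic substrate; fluorescence intensity read 0.5 h after dosing. Loss of signal relative to acetonitrile baseline scored. Primary screen in duplicate at 10 uM; actives retested in concentration series.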
# [16] = target: human CYP2D6, CYP2D6 (gene 1565) (UniProt P10635); assay: NVS_ADME_hCYP2D6: NovaScreen (NVS) CYP450-related Enzyme Activity (ADME) Assay for human CYP2D6 (AID 2283107; active = hit-call score of the fitted dose curve at least 0.9, where 1 is the maximum)
# Sequence of human CYP2D6, CYP2D6 (gene 1565) (P10635 whole entry, looked up): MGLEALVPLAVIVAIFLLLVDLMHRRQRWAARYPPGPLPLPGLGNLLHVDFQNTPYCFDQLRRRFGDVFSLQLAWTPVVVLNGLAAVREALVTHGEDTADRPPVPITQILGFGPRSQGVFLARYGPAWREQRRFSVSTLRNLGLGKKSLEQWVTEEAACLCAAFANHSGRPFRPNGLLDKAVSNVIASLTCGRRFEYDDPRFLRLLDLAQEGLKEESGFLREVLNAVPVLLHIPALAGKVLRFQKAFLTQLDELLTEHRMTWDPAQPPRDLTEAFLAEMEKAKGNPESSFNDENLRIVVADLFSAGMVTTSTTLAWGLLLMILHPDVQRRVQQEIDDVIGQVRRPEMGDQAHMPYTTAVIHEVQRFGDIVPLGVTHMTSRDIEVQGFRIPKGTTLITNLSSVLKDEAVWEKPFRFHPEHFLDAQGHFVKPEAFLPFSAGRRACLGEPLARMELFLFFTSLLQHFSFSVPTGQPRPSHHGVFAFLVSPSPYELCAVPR
# Summary of the method: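 Cell-free assay using recombinant enzyme expressed in insect cells, with fluorescence-intensity readout of enzyme activity 1 hour after chemical dosing. Loss of signal versus acetonitrile negative control indicates inhibition. Primary screen ran in duplicate at 10 uM; actives were retested in concentration series.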
# [17] = BSK_SAg_Proliferation: Cell Proliferation Assessment in the BioMAP Diversity Plus: SAg Assay (AID 2283095); conditions: primary human HUVEC with PBMC
# Summary of the method: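 Human umbilical vein endothelial cells co-cultured with PBMC; sulforhodamine B total-protein staining (0.1% SRB after 10% TCA fixation, absorbance 560 nm) at 96 h in sub-confluent culture. Fitted bidirectionally against DMSO.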
# Sequence of Tumor necrosis factor (Homo sapiens) (P01375 whole entry, looked up): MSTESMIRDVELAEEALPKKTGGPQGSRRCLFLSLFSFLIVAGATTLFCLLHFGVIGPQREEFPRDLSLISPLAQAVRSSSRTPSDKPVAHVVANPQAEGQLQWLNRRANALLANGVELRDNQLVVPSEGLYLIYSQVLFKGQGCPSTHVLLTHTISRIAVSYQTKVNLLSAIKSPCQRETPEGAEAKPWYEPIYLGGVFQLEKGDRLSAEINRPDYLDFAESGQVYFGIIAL
# Sequence of E-selectin (Homo sapiens) (P16581 whole entry, looked up): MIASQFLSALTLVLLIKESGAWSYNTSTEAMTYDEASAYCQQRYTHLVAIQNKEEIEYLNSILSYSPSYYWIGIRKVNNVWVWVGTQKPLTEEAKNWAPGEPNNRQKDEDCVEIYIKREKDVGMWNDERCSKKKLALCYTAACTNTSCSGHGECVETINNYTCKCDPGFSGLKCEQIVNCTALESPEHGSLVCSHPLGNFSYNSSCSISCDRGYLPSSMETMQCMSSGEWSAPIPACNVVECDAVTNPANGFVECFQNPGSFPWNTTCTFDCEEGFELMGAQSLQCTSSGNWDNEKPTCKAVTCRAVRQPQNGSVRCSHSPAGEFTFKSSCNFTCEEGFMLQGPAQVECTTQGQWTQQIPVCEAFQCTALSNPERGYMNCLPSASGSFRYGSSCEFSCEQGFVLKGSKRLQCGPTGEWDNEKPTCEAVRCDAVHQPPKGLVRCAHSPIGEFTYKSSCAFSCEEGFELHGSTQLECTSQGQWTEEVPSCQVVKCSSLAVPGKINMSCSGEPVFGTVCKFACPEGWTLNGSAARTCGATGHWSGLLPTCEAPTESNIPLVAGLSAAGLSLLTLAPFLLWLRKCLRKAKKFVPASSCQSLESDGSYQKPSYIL
compound,measurement,setting,value
CCCOC(=O)c1ccc(C(=O)OCCC)nc1,outcome,[1],inactive
same,outcome,[2],inactive
same,outcome,[3],inactive
same,outcome,[4],inactive
same,outcome,[5],inactive
same,AC50,"CD38, CD38 (gene 952)",624 nM (active)
same,AC50,"CD40, CD40 (gene 958)",3.09 µM (active)
same,outcome,"CD69, CD69 (gene 969)",inactive
same,outcome,[6],inactive
same,outcome,[7],inactive
same,outcome,[8],inactive
same,outcome,[9],inactive
same,outcome,[10],inactive
same,outcome,[11],inactive
same,outcome,[12],inactive
COCCO,outcome,[1],inactive
same,outcome,[2],inactive
same,outcome,[3],inactive
same,outcome,[4],inactive
same,outcome,[5],inactive
same,outcome,"CD38, CD38 (gene 952)",inactive
same,outcome,"CD40, CD40 (gene 958)",inactive
same,outcome,"CD69, CD69 (gene 969)",inactive
same,outcome,[6],inactive
same,outcome,[7],inactive
same,outcome,[8],inactive
same,outcome,[9],inactive
same,outcome,[10],inactive
same,outcome,[11],inactive
N#CSCSc1nc2ccccc2s1,AC50,[1],1.9 µM (active) and 2.28 µM (active)
same,AC50,[2],2.25 µM (active) and 6.78 µM (active)
same,AC50,[3],2.42 µM (active) and 5.42 µM (active)
same,AC50,[4],992 nM (active) and 2.17 µM (active)
same,AC50,[5],4.53 µM (active) and 9.69 µM (active)
same,AC50,"CD38, CD38 (gene 952)",5.37 µM (active) and 5.56 µM (active)
same,AC50,"CD40, CD40 (gene 958)",5.42 µM (active) and 6.26 µM (active)
same,AC50,"CD69, CD69 (gene 969)",3.12 µM (active) and 6.36 µM (active)
same,AC50,[6],7.7 µM (active) and 10.5 µM (active)
same,AC50,[7],5.69 µM (active) and 8.52 µM (active)
same,AC50,[8],11.6 µM (active) and 9.68 µM (active)
same,AC50,[9],909 nM (active) and 2.23 µM (active)
same,AC50,[10],5.44 µM (active) and 10.9 µM (active)
same,AC50,[11],18.2 µM (active) and 10.5 µM (active)
same,AC50,[13],3.06 µM (active)
same,AC50,[14],1.87 µM (active)
same,AC50,[15],3.44 µM (active)
same,AC50,[16],1.99 µM (active) and 1.9 µM (active)
CC(=O)[C@H]1CC[C@H]2[C@@H]3CCC4=CC(=O)CC[C@]4(C)[C@H]3CC[C@]12C,outcome,[1],inactive
same,outcome,[2],inactive
same,outcome,[3],inactive
same,outcome,[4],inactive
same,outcome,[5],inactive
same,AC50,"CD38, CD38 (gene 952)",25700 nM (active)
same,AC50,"CD40, CD40 (gene 958)",20 µM (active)
same,outcome,[6],inactive
same,AC50,[7],1.01 µM (active)
same,outcome,[8],inactive
same,AC50,[9],9.94 µM (active)
same,outcome,[10],inactive
same,AC50,[17],28.8 µM (active)
same,AC50,[11],4.21 µM (active)
same,outcome,[12],inactive

# Source: PubChem BioAssay (EPA / NIEHS)
